Drawing on the supplement of paper PMC10849652, this text covers log2 fold change for 36 targets.

About 7,900 targets were measured; listed, in parts, are those with a hit and a random draw of the rest. About 0.6% of all pairs of compound and target were hits.

UniProt Q15642, sequence (Q15642 whole entry, looked up): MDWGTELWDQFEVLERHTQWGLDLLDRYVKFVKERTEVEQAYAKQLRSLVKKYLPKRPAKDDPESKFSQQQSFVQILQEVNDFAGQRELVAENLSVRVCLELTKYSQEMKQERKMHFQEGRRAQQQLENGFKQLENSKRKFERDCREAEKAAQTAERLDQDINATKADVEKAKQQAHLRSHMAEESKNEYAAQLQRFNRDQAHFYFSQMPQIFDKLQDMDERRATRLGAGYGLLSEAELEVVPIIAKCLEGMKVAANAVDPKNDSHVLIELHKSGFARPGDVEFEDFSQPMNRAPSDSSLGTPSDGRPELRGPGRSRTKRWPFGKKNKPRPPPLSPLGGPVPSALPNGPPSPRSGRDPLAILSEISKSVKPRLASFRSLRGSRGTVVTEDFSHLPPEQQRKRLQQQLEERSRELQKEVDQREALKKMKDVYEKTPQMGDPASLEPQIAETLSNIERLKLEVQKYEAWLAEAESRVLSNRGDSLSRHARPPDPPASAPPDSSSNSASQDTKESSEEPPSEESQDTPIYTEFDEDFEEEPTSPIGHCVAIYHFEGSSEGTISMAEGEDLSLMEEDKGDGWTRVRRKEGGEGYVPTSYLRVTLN
UniProt Q8IY95, sequence (Q8IY95 whole entry, looked up): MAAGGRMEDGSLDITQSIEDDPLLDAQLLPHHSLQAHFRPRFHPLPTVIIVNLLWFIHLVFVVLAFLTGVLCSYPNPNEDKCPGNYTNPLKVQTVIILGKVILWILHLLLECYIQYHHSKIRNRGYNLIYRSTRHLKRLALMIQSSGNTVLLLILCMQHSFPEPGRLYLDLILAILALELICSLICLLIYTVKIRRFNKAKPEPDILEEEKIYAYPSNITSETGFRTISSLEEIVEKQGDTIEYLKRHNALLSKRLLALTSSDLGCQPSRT
UniProt Q969T4, sequence (Q969T4 whole entry, looked up): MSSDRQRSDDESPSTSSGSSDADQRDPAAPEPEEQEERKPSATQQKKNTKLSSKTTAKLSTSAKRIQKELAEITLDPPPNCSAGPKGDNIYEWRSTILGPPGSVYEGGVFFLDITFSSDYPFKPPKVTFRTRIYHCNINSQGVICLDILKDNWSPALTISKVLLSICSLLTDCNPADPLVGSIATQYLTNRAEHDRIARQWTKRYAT
UniProt Q9HAD4, sequence (Q9HAD4 whole entry, looked up): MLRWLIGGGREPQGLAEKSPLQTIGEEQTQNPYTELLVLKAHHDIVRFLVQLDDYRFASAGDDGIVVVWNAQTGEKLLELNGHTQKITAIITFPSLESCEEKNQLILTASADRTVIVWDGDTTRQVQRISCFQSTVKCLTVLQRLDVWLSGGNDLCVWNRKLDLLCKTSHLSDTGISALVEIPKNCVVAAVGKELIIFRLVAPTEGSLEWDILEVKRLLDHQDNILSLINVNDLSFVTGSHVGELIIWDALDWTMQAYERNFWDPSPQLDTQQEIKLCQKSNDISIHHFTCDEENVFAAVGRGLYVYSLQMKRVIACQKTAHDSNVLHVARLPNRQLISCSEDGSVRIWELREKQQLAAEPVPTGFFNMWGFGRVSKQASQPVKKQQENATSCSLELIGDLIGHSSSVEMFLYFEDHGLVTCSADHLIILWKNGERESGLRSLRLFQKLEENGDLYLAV
UniProt Q9H4A3, sequence (Q9H4A3 whole entry, looked up): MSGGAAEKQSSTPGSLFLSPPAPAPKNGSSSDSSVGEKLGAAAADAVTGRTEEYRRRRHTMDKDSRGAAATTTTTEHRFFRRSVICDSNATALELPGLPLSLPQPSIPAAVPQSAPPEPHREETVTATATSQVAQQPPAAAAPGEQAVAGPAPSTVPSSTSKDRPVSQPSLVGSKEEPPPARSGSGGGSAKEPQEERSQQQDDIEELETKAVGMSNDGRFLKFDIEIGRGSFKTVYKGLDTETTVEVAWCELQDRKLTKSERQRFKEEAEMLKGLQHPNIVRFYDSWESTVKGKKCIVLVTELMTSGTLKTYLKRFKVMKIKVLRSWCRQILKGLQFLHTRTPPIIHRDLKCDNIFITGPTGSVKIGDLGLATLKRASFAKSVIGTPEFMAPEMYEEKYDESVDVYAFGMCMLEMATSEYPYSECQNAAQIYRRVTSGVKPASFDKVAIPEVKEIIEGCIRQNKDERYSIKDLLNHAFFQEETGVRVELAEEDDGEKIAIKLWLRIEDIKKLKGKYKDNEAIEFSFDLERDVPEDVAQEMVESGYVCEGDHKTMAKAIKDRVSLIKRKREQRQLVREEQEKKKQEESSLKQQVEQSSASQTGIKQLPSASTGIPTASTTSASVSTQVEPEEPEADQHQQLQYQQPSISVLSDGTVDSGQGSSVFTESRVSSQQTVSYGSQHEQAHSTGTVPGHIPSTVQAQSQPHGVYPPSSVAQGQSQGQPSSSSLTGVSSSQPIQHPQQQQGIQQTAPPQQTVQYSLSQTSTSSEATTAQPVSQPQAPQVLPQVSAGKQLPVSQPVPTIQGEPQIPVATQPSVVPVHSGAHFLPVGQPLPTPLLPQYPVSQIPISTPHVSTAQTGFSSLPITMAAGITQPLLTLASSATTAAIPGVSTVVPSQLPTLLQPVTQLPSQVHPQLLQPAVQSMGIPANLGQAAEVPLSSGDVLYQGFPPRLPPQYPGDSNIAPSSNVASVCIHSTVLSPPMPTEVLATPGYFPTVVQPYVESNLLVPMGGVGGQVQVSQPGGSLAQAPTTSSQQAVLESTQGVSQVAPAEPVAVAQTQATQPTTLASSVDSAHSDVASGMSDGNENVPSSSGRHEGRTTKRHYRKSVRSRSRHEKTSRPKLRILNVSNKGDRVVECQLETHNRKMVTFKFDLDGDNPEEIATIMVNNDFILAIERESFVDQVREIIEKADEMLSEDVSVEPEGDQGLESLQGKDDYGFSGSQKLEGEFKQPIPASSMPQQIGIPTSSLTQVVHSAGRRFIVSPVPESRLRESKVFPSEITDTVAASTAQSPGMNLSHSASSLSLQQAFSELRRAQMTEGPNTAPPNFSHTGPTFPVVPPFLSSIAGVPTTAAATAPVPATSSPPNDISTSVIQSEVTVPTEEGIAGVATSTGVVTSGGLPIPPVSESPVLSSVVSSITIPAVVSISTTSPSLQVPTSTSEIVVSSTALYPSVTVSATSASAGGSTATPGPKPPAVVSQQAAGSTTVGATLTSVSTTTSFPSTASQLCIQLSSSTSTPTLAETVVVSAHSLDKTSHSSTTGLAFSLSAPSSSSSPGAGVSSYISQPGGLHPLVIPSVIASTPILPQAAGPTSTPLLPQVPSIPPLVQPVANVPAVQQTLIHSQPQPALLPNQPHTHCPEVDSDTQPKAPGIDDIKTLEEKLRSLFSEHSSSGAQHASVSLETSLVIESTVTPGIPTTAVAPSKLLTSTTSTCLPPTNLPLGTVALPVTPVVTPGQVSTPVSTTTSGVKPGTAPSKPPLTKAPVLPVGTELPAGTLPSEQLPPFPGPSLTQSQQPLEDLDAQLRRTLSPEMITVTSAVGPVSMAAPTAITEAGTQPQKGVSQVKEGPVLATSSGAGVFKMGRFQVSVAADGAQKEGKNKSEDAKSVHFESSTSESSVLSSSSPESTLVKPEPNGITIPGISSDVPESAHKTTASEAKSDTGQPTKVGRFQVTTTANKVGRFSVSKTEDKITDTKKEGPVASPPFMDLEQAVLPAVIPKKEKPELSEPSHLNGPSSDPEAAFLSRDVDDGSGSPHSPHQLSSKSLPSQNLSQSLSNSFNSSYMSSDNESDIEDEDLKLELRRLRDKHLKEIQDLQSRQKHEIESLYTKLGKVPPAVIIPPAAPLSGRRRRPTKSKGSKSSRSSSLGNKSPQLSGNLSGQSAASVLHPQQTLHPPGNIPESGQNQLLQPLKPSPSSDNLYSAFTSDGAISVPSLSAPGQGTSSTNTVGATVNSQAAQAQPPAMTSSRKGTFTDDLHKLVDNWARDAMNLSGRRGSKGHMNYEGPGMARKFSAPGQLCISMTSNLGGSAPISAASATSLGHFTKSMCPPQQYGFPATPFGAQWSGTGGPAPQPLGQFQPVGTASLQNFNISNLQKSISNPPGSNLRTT
UniProt O75717, sequence (O75717 whole entry, looked up): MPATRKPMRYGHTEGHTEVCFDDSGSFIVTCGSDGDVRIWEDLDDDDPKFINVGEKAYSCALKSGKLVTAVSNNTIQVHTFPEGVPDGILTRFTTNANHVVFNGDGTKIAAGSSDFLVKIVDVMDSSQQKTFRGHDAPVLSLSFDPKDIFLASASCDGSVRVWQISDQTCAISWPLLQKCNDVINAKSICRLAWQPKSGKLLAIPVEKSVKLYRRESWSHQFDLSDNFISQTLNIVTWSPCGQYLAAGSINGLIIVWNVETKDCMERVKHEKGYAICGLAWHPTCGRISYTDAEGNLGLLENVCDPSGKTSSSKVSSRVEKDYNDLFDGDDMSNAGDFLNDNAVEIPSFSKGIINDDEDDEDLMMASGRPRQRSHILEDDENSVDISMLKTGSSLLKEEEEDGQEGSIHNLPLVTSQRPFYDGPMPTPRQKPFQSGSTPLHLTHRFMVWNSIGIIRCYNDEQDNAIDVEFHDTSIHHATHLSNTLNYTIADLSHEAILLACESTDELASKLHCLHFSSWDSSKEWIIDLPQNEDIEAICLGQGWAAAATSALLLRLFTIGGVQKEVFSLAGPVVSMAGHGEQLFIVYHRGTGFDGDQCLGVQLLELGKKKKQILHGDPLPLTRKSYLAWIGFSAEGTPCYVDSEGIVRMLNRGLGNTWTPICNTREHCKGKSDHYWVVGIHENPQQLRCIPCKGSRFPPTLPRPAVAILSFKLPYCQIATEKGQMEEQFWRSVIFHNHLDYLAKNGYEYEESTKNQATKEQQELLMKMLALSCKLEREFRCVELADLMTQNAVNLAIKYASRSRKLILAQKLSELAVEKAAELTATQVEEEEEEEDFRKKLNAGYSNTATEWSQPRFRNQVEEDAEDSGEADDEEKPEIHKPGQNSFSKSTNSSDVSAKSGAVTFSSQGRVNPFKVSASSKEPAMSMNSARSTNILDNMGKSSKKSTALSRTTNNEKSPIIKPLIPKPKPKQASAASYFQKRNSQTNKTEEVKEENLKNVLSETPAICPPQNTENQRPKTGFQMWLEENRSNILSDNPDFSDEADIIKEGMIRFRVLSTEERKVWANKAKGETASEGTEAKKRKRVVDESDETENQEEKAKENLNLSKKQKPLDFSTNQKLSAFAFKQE

Compound in one experiment: C[C@H](Nc1ncnc2nc[nH]c12)c1cc2cccc(Cl)c2c(=O)n1-c1ccccc1 [duvelisib]
The experiment can be described thus: log2 fold change, soluble protein after heating vs DMSO (PISA); higher = thermal stabilisation; K562 cells, 10 uM, 30 min; active = over 0.2 and 3.5 SD of the protein, either way, in both replicates (recomputed). An outline of the steps:
(§1)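 Soluble protein was quantified by TMTpro 16plex LC-MS/MS after channel sums were equalised. It was obtained as the supernatant after 21,000xg for 90 min from pooled aliquots of K562 cells (2×10^6 cells/mL, 10 μM compound, 30 min) heated for 3 min across 48°C-58°C and extracted in PBS with 0.5% NP-40 at 4°C. Thermal stability values are relative to control samples and come from duplicates. They are given as log2 fold changes.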
As for TMEM214 (UniProt Q6NUQ4), the log2 fold change was 0.011 (inactive).

For the target WDR62 isoform 4 (UniProt O43379), the log2 fold change is 0.011 (inactive).

As to VPS11 (UniProt Q9H270), the log2 fold change is -0.016 (inactive).

Turning to WASHC2C, A0A096LPC5, the log2 fold change is 0.15 (inactive).

For WNK1 isoform 7 (UniProt Q9H4A3), the log2 fold change was -0.016 (inactive).

VPS52 (UniProt Q8N1B4): the log2 fold change is 0.033 (inactive).

With TPM2 (UniProt P07951), the log2 fold change was -0.131 (inactive).

For the target WASHC2A (UniProt Q641Q2), the log2 fold change was -0.061 (inactive).

For the target TRAPPC11 (UniProt Q7Z392), the log2 fold change was 0.043 (inactive).

As for WDHD1 (UniProt O75717), the log2 fold change is 0.109 (inactive).

Take TXNIP (UniProt Q9H3M7): the log2 fold change was 0.03 (inactive).

VPS41 (UniProt P49754): the log2 fold change is 0.008 (inactive).

Consider TRIP10 (UniProt Q15642), for which the log2 fold change was 0.005 (inactive).

Consider TRIP10 isoform 2 (UniProt Q15642), for which the log2 fold change was 0.001 (inactive).

Turning to USP48 isoform 8 (UniProt Q86UV5), the log2 fold change is 0.088 (inactive).

For the target VPS8 (UniProt Q8N3P4), the log2 fold change was 0.038 (inactive).

For TOM1L1 (UniProt O75674), the log2 fold change is 0.102 (inactive).

With TMTC3 (UniProt Q6ZXV5), the log2 fold change is -0.017 (inactive).

Take TPP1 (UniProt O14773): the log2 fold change is 0.056 (inactive).

With VPS28 (UniProt Q9UK41), the log2 fold change is 0.044 (inactive).

For the target TMEM9 (UniProt Q9P0T7), the log2 fold change is -0.012 (inactive).

Take TNPO3 (UniProt Q9Y5L0): the log2 fold change is -0.008 (inactive).

In the case of WAPL isoform 3 (UniProt Q7Z5K2), the log2 fold change is 0 (inactive).

As to TMEM192 (UniProt Q8IY95), the log2 fold change is 0.026 (inactive).

Take UHRF1BP1L (UniProt A0JNW5): the log2 fold change is 0.091 (inactive).

For TTI1 (UniProt O43156), the log2 fold change is -0.03 (inactive).

Consider USP34 (UniProt Q70CQ2), for which the log2 fold change is 0.078 (inactive).

In the case of UBE2E3 (UniProt Q969T4), the log2 fold change is 0.025 (inactive).

On to VDAC1 (UniProt P21796), for which the log2 fold change was -0.002 (inactive).

For TRMT10A (UniProt Q8TBZ6), the log2 fold change is 0.053 (inactive).

Regarding USP25 isoform 3 (UniProt Q9UHP3), the log2 fold change was 0.05 (inactive).

Regarding UBAP1 isoform 4 (UniProt Q9NZ09), the log2 fold change was 0.052 (inactive).

In the case of TMEM63B (UniProt Q5T3F8), the log2 fold change is -0.085 (inactive).

For the target USP24 (UniProt Q9UPU5), the log2 fold change was 0.219 (inactive).

Turning to WDR41 (UniProt Q9HAD4), the log2 fold change was 0.013 (inactive).

Consider TRAM1 (UniProt Q15629), for which the log2 fold change was -0.003 (inactive).

Compound in a further experiment: Cc1cc(Nc2cc(CN3CCOCC3)c3nc(C)c(Cc4ccc(Cl)cc4F)n3n2)n[nH]1 [gandotinib]
The experiment is described as above. An outline of the steps:
as §1
As for TMEM214 (UniProt Q6NUQ4), the log2 fold change was -0.079 (inactive).

As to WDR62 isoform 4 (UniProt O43379), the log2 fold change was -0.204 (active).

Regarding VPS11 (UniProt Q9H270), the log2 fold change was -0.111 (inactive).

With WASHC2C, A0A096LPC5, the log2 fold change was 0.189 (inactive).

With WNK1 isoform 7 (UniProt Q9H4A3), the log2 fold change is -0.032 (inactive).

Take VPS52 (UniProt Q8N1B4): the log2 fold change is -0.122 (inactive).

On to TPM2 (UniProt P07951), for which the log2 fold change was -0.046 (inactive).

Take WASHC2A (UniProt Q641Q2): the log2 fold change was 0.012 (inactive).

Consider TRAPPC11 (UniProt Q7Z392), for which the log2 fold change was -0.047 (inactive).

In the case of WDHD1 (UniProt O75717), the log2 fold change was -0.029 (inactive).

With TXNIP (UniProt Q9H3M7), the log2 fold change is -0.068 (inactive).

VPS41 (UniProt P49754): the log2 fold change was -0.117 (inactive).

Turning to TRIP10 (UniProt Q15642), the log2 fold change was 0.044 (inactive).

TRIP10 isoform 2 (UniProt Q15642): the log2 fold change is 0.147 (inactive).

For the target USP48 isoform 8 (UniProt Q86UV5), the log2 fold change was -0.197 (inactive).

Regarding VPS8 (UniProt Q8N3P4), the log2 fold change was -0.097 (inactive).

Consider TOM1L1 (UniProt O75674), for which the log2 fold change is -0.342 (active).

On to TMTC3 (UniProt Q6ZXV5), for which the log2 fold change is -0.039 (inactive).

For the target TPP1 (UniProt O14773), the log2 fold change was 0.049 (inactive).

For the target VPS28 (UniProt Q9UK41), the log2 fold change was -0.055 (inactive).

With TMEM9 (UniProt Q9P0T7), the log2 fold change was -0.026 (inactive).

For the target TNPO3 (UniProt Q9Y5L0), the log2 fold change was -0.143 (inactive).

For the target WAPL isoform 3 (UniProt Q7Z5K2), the log2 fold change was -0.199 (inactive).

On to TMEM192 (UniProt Q8IY95), for which the log2 fold change was 0.059 (inactive).

Consider UHRF1BP1L (UniProt A0JNW5), for which the log2 fold change was -0.038 (inactive).

For the target TTI1 (UniProt O43156), the log2 fold change is -0.119 (inactive).

For USP34 (UniProt Q70CQ2), the log2 fold change is -0.131 (inactive).

As to UBE2E3 (UniProt Q969T4), the log2 fold change is -0.052 (inactive).

In the case of VDAC1 (UniProt P21796), the log2 fold change was 0.017 (inactive).

With TRMT10A (UniProt Q8TBZ6), the log2 fold change is 0 (inactive).

In the case of USP25 isoform 3 (UniProt Q9UHP3), the log2 fold change was -0.024 (inactive).

Consider UBAP1 isoform 4 (UniProt Q9NZ09), for which the log2 fold change was 0.009 (inactive).

For TMEM63B (UniProt Q5T3F8), the log2 fold change is -0.028 (inactive).

For USP24 (UniProt Q9UPU5), the log2 fold change is -0.213 (inactive).

As for WDR41 (UniProt Q9HAD4), the log2 fold change is -0.035 (inactive).

As for TRAM1 (UniProt Q15629), the log2 fold change is -0.47 (active).
